Assay outcomes deposited in PubChem by Johns Hopkins Ion Channel Center.
Only some compounds are listed: those with a hit (about 1.6% of all), similar ones and a draw of the others.
KCNQ2 enhance: enhances the rat KCNQ2 potassium channel. CHO-K1 KCNQ2, FluxOR thallium flux fluorescence; active compounds read high. AID 2239. O88943. B-score at 10 µM. actives 0.54% (n = 310,000);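 active = fluorescence ratio B-score at least 3 SD of library B-scores, with initial fluorescence B-score within 3 of them, cut at about 5.3 in these data; same plate scores as AID 2156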;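 note: B-score of peak minus minimum over baseline fluorescence ratio after K+ and Tl+ stimulus; positive B-score means potentiation of KCNQ2 with more thallium influx and brighter signal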
Target sequence (O88943 whole entry, looked up): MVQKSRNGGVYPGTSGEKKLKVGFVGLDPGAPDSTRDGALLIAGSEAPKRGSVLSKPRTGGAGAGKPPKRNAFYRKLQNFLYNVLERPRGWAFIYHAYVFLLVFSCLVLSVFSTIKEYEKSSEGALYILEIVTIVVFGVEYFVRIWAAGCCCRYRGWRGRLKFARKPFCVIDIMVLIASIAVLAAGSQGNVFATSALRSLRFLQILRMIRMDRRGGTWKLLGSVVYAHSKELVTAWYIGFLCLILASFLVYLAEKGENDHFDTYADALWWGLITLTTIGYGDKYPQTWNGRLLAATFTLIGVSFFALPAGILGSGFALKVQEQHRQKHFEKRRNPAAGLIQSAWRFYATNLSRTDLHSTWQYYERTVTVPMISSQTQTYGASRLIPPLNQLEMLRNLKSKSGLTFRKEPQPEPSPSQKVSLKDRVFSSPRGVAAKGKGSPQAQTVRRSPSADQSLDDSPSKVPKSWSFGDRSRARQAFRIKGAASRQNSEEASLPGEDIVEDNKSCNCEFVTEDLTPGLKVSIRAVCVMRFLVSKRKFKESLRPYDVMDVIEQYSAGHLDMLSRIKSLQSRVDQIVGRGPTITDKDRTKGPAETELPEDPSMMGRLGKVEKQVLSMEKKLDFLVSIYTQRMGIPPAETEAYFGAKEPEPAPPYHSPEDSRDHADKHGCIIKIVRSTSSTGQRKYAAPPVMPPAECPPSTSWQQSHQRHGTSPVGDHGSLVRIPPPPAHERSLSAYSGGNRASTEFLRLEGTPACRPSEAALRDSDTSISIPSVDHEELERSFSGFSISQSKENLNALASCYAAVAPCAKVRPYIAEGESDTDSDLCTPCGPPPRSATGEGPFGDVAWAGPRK
KCNQ2 inh: KCNQ2 (rat) channel inhibition; O88943; CHO-K1 KCNQ2, FluxOR thallium flux, 20 min; active compounds read low; B-score at 10 µM; actives 1.1% (n = 310,000); AID 2156;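 active = fluorescence ratio B-score at most minus 3 library SDs, with starting brightness B-score within 2 library SDs, cut at about -5.5 in these data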
Numbers without * were called inactive; i = inactive; . = not tested or not shown.

SMILES	KCNQ2 enhance	KCNQ2 inh
Cc1nn(-c2ccccc2)c(C)c1NC(=O)COC(=O)/C=C/c1ccccc1	.	i
O=C(NCc1ccccc1)C(c1cccs1)N(Cc1cccs1)C(=O)c1cnccn1 (stereo not drawn)	-6	-6*
O=[N+]([O-])c1ccc(CN2CCN(c3ccc([N+](=O)[O-])cc3)CC2)cc1	.	i
O=C(COC(=O)c1ccccc1Nc1ccccc1)Nc1ccccc1	5.8*	i
CC1(C)CN=C(N(C(=O)Nc2ccccc2)c2ccccc2F)S1	.	i
COc1cccc(NC(=O)c2cccs2)c1	1.9	i
O=C(Nc1ccc(C(=O)O)cc1)/C(=C\c1ccc2c(c1)OCO2)NC(=O)c1ccco1	6.5*	i
COc1ccccc1C(O)P(=O)(OCC(C)C)c1ccc(N(C)C)cc1 (stereo not drawn)	0.43	i
N#Cc1c(-c2ccccc2)c(-c2ccccc2)n(Cc2ccco2)c1NC(=O)c1cccs1	-6.3	-6.3*
CCn1c(SCc2ccccc2F)nnc1-c1ccncc1	1.5	i
CCN(c1ccc(OC)cc1)S(=O)(=O)N1CCCC(C(=O)NCc2cccc(C)c2)C1 (stereo not drawn)	-6.4	-6.4*
Cc1ccc(NC(=O)C2CCCC2)c(Br)c1	4.5	i
Cc1sc2nc(CSc3ccccc3)nc(N3CCOCC3)c2c1C	-5.9	-5.9*
COc1cc(C(=O)OC2CC3CCC2(C)C3(C)C)ccc1OC(C)=O (stereo not drawn)	-5.7	-5.7*
CCOC(=O)CNC(=O)COc1ccc(Cl)cc1Br	.	i
Cc1ccccc1NC(=O)/C=C1\SC(=O)NC1=O	0.19	i
CSCCC(NC(=O)c1ccccc1Cl)C(=O)N1CCC1 (stereo not drawn)	0.67	i
COc1cc(CNCCc2c[nH]c3ccccc23)ccc1OCc1ccc(F)cc1	-7.2	-7.2*
O=C(Nc1ccc(Br)c(C(F)(F)F)c1)c1ccc(C(F)(F)F)cc1	.	i
Cc1nc(CSc2ccc(Cl)cc2)cc(NCc2ccccc2)n1	-5.7	-5.7*
CS(=O)(=O)c1ccc(-n2nnc3ccccc32)c([N+](=O)[O-])c1	.	i
COc1ccc2c(c1)c1ncn(CCN3CCCC3)c(=O)c1n2C	1.2	i
CCC1=NN(C(=O)c2ccc(Br)cc2)C(O)(c2ccccc2)C1 (stereo not drawn)	6*	i
CCOC(=O)C1CCN(c2c(C(=O)c3ccccc3)cnc3ccc(Cl)cc23)CC1	-5.6	-5.6*
CSc1ccc(S(=O)(=O)NCc2ccccc2)cc1	.	i
SMILES	KCNQ2 enhance	KCNQ2 inh
C=CCOc1c(Br)cc(CNc2ccc(NC(=O)C(C)C)cc2)cc1OCC	8.3*	i
Cn1cccc1CC(=O)N/N=C/c1ccc(Cl)c([N+](=O)[O-])c1	.	i
Cc1cc(C)cc(N(CC(=O)N2CCN(c3ccccc3)CC2)S(=O)(=O)c2c(C)noc2C)c1	-6.5	-6.5*
O=C(CSCc1c(F)cccc1Cl)NCCSCc1ccco1	.	i
Clc1ccc(C2=C3CCCCn4c(-c5ccccc5)c[n+](c43)C2)cc1	-6.4	-6.4*
O=c1nc2n(c3ccc([N+](=O)[O-])cc13)CCCCC2	.	i
CCCCCCCCCOC(=O)C(CC(=O)O)N1CCOCC1 (stereo not drawn)	.	i
NC(=NCCc1c[nH]c2ccccc12)NC(=O)c1ccc(Cl)cc1	-5.7	-5.7*
Cc1ccc2c(c1)N(S(=O)(=O)c1ccc(F)cc1)C(C(C)(C)C)CO2 (stereo not drawn)	-6.9	-6.9*
COc1cc(CNc2ncc(-c3ccc(Cl)cc3)n2C)cc(OC)c1OC	.	i
CCOc1ccc(Nc2nc(N)nc(CCl)n2)cc1	0.03	i
Cc1ccc(N2C(=O)N(CC(=O)NC(N)=O)C(=O)C2C)cc1 (stereo not drawn)	1.7	i
COc1ccc2c(c1)-c1c(ssc1=S)C(C)(C)N2C(=O)CSC1=NCCS1	.	i
Cc1nc(N2CCN(C(=O)c3ccco3)CC2)c2c3c(sc2n1)CCC3	1.2	i
Cc1nn(C(C)C(=O)NC2CCC(C)CC2)c(=O)c2nn(-c3ccccc3)c(C)c12 (stereo not drawn)	1.8	i
Cc1noc(C(=O)N2CCN(Cc3ccc4c(c3)OCO4)CC2)c1Cl	.	i
CC1CN(C(=O)c2ccc(COc3ccc(C(C)C)cc3)o2)CC(C)O1 (stereo not drawn)	.	i
Cc1cccc(NC(=O)c2cc(-c3ccc(C)c(C)c3O)n[nH]2)c1	1.1	i
COc1ccc(N2C(=O)c3ccccc3C(C)(C)C2=O)cc1	.	i
Cc1cccc(N(C(=O)CNC(=O)c2ccco2)C(C(=O)NC2CCCC2)c2cccnc2)c1C (stereo not drawn)	1.4	i
Cc1nc(N2CCN(c3ccccn3)CC2)c2c(C)c(C(=O)Nc3c(F)cc(F)cc3Br)sc2n1	.	i
COc1ccc2c(c1)Sc1ccccc1N2CCN(C)C	.	i
COc1ccc(N2CCN(c3oc(Cc4cccc5ccccc45)nc3C#N)CC2)cc1	-7	-7*
O=C(NC1CCC(CC2CCC(NC(=O)C(Cl)Cl)CC2)CC1)C(Cl)Cl (stereo not drawn)	.	i
CC(=O)Nc1ccc(NC(=O)C(=O)NCC(c2ccco2)N2CCc3ccccc3C2)cc1 (stereo not drawn)	.	i
SMILES	KCNQ2 enhance	KCNQ2 inh
O=C(CCC(=O)N1CCN(S(=O)(=O)c2ccc(Cl)cc2)CC1)NC1CCCc2ccccc21 (stereo not drawn)	-7.1	-7.1*
CN(CC(=O)NCc1ccccn1)S(=O)(=O)c1ccc(Br)cc1	1.4	i
CCOC(=O)c1c(NC(=O)C(Sc2ccccc2)c2ccccc2)sc(C(=O)N(C)C)c1C (stereo not drawn)	-5.8	-5.8*
C/C(=N\OCC(=O)Nc1c(C)cc(C)cc1C)c1ccc2c(c1)OCCO2	8.1*	i
CC1C/C(=N/Nc2nc3ccccc3[nH]2)CC(C)(C)C1 (stereo not drawn)	1.1	i
Cc1cc(C)n2c(SCC(=O)N(C)C3CCCCC3)nnc2n1	0.54	i
CC(C)C(=O)Nc1ccc2c(c1)C(=O)NC2=O	.	i
CCOc1ccccc1NC(=O)CCS(=O)(=O)c1ccc2c(c1)CCN2C(C)=O	0.29	i
CCOC(=O)C1CCN(C(=O)C2CCN(S(=O)(=O)c3cc(Cl)ccc3OCC)CC2)CC1	.	i
COc1ccccc1OCC(=O)NCCSCc1ccccc1Cl	-6.2	-6.2*
Cc1cc(N2CCOCC2)ccc1/C=C\[N+](=O)[O-]	-7.1	-7.1*
COc1cc(CO)c(OC)c([N+](=O)[O-])c1	1.1	i
C#CC(C)(CC)NC(=O)Cn1nnc(-c2cccc(C(F)(F)F)c2)n1 (stereo not drawn)	.	i
c1ccc(-c2nnc(-c3c[nH]c4ccccc34)nc2-c2ccccc2)cc1	-6.8	-6.8*
O=C(CC(=O)c1ccccc1)Nc1ccccc1C(F)(F)F	.	i
CC1CCCN(C(=O)c2ccc([N+](=O)[O-])o2)C1 (stereo not drawn)	.	i
Cc1ccc(SC(=O)c2c([N+](=O)[O-])c(C)nn2C)cc1	-5.9	-5.9*
